Residual activity data for 1 compound are collected here from ChEMBL document CHEMBL2218924, “A broad activity screen in support of a chemogenomic map for kinase signalling research and drug discovery” (Biochem J, 2013).

For experiment [1], the target named is Tyrosine-protein kinase SYK (Homo sapiens) (UniProt P43405). The following applies: at 10 µM.
For experiment [2], the target named is T1, Mitogen-activated protein kinase kinase kinase 7 (Homo sapiens) (UniProt O43318).
T1 sequence (whole entry): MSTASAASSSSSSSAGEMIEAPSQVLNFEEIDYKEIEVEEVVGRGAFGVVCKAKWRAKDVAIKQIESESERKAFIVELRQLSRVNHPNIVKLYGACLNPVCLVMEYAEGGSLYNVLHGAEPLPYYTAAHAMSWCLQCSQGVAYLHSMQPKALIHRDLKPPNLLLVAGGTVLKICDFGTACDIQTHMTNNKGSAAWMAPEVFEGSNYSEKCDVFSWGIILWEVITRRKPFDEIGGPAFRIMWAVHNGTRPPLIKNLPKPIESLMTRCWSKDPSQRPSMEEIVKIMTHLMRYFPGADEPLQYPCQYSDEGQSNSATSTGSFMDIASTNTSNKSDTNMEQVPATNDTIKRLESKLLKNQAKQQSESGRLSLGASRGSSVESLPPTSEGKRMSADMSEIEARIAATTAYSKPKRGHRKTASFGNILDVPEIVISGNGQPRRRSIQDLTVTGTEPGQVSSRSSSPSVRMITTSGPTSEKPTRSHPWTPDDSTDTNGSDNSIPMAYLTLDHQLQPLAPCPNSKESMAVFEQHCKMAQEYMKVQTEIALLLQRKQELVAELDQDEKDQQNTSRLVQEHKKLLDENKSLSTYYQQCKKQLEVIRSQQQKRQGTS
Particulars: at 1 µM.

Experiment [3] deals with T1, Mitogen-activated protein kinase kinase kinase 7 (Homo sapiens). Particulars: at 10 µM.
Experiment [4] addresses T2, Serine/threonine-protein kinase TAO1 (Homo sapiens) (UniProt Q7L7X3).
T2 sequence (whole entry): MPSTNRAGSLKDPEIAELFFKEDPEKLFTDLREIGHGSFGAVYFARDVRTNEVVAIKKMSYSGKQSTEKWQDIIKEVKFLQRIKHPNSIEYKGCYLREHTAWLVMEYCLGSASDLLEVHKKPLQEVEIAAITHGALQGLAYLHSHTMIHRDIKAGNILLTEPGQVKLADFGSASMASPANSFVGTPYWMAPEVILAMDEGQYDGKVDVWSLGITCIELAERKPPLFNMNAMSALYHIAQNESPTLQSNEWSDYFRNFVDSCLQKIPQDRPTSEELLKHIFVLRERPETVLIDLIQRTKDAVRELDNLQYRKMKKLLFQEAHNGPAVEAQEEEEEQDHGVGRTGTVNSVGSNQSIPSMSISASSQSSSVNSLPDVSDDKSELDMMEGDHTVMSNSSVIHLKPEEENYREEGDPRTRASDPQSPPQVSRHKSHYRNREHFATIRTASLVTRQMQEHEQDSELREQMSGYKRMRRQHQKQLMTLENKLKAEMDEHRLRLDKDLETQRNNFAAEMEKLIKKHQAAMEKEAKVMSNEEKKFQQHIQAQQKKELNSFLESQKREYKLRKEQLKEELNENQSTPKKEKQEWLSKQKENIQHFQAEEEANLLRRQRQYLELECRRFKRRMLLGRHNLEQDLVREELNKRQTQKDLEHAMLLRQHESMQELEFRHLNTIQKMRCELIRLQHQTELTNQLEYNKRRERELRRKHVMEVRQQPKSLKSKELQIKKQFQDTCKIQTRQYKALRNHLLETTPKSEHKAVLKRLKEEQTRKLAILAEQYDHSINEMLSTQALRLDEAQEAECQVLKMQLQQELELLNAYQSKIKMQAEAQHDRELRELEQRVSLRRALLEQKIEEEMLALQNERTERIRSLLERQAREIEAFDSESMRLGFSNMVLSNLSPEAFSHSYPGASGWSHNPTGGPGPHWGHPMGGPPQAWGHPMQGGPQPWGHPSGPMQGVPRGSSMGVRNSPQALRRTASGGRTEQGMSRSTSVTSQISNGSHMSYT
Particulars: at 1 µM.

For experiment [5], the target named is T2, Serine/threonine-protein kinase TAO1 (Homo sapiens). Particulars: at 10 µM.
For experiment [6], the target named is T3, Serine/threonine-protein kinase TBK1 (Homo sapiens) (UniProt Q9UHD2).
T3 sequence (whole entry): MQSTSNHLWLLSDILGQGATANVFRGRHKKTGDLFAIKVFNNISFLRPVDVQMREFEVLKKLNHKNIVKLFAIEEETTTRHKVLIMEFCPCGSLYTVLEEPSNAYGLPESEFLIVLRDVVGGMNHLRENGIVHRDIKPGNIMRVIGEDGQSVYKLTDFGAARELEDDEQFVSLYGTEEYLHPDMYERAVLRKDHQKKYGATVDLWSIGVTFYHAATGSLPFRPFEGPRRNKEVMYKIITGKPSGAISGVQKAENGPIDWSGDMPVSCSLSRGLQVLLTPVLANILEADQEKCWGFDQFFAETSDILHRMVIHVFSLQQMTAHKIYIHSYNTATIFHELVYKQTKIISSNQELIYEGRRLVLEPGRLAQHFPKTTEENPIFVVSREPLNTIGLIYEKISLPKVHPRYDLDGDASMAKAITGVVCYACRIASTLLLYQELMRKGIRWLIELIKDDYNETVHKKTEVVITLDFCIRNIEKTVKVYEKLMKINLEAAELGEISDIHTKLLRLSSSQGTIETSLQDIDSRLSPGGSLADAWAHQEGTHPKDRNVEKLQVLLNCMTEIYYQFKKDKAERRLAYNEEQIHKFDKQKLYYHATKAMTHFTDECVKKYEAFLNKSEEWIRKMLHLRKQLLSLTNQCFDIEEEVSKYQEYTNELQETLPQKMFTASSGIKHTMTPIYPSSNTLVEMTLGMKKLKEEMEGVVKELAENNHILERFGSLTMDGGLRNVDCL
Particulars: at 1 µM.

Experiment [7] has as its target T3, Serine/threonine-protein kinase TBK1 (Homo sapiens). Particulars: at 10 µM.
Experiment [8] has as its target Insulin receptor (Homo sapiens) (UniProt P06213). Particulars: at 1 µM.

Structures are written as SMILES.

Chain of Insulin receptor (Homo sapiens) (P06213 28-758 limits assumed): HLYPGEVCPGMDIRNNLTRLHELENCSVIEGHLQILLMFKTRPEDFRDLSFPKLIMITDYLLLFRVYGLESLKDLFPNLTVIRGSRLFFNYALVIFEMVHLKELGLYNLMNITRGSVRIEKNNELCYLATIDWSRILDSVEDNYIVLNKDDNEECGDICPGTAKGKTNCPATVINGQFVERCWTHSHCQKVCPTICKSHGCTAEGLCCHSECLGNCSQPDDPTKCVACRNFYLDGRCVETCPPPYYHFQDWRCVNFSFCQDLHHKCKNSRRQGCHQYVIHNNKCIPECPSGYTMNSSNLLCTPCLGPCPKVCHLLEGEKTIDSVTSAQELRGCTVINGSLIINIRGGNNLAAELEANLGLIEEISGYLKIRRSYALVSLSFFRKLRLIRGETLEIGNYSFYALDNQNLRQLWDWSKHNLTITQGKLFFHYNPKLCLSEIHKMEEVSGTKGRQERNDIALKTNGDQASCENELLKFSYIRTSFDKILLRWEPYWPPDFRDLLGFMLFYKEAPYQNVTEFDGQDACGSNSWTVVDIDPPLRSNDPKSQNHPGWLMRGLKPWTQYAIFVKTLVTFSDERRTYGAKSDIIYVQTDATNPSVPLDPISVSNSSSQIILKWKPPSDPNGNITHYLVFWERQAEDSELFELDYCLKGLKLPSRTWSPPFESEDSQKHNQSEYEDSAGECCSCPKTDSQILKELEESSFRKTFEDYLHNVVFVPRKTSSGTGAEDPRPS
Chain of Insulin receptor (Homo sapiens) (P06213 763-1382 limits assumed): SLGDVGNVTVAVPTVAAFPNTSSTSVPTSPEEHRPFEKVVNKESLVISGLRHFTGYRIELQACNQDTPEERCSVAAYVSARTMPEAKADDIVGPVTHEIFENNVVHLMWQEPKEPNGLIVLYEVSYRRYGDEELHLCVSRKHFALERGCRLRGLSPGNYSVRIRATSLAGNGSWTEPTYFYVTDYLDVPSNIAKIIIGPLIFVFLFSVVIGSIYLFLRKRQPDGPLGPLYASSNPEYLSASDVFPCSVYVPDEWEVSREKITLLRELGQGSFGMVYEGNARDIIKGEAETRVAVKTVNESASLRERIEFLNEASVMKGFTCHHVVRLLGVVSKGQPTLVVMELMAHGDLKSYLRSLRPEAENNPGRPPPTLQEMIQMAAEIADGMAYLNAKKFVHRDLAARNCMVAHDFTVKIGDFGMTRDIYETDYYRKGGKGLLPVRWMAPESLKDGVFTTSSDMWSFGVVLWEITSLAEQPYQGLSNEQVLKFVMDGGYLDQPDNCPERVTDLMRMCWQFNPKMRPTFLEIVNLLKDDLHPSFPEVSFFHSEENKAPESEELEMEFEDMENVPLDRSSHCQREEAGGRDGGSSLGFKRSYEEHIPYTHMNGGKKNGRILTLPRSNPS

For the compound `O=C1Cc2c([nH]c3ccc(Br)cc23)-c2ccccc2N1`, the residual activity in experiment [1] is 25%; in experiment [2] it was 81%; in experiment [3], 68%; in experiment [4], 76%; in experiment [5], 28%; in experiment [6] it was 53%. For the same compound, the residual activity in experiment [7] was 31%; in experiment [8] it was 95%.
